PubChem BioAssay AID2235 (The Scripps Research Institute Molecular Screening Center, 2010)
Hit rate of the full screen: of about 320,000 compounds, about 2,800 (0.88%) were called active. This is one part of a sample in which actives are shown more often than they occur. Values without a mark were called inactive.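 How the source made its calls: active means inhibition above the mean inhibition of all tested compounds plus 3 SD, computed separately for each screening campaign (cut at about 15% in these data); inactive means the rest.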

Target: Serine/threonine-protein phosphatase PP1-alpha catalytic subunit (Homo sapiens) (UniProt P62136)
Sequence (P62136 whole entry, looked up): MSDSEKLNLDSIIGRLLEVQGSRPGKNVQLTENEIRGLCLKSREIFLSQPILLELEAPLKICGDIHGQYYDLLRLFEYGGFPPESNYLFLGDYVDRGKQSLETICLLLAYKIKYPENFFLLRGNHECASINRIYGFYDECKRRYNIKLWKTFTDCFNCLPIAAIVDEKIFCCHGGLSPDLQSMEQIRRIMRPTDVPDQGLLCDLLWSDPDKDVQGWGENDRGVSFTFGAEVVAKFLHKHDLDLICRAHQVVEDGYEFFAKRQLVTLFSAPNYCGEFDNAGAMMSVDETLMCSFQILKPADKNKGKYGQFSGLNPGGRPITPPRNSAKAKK
Test: PP1-alpha phosphatase inhibitors, primary screen, counter-screen for PP5 inhibitor project, biochemical, fluorescence, OMFP substrate, single point (AID 2235)
Conditions: purified PP1alpha, at 6.7 µM, hits give high values

SMILES | inhibition
N#Cc1ccc(C(=O)OCC(=O)NC(=O)NC2CCCCC2)cc1 | 0.62%
CCn1c(COc2cccc(OC)c2)nnc1SCC(=O)N1CCOCC1 | -1.11%
COC(=O)Cc1cc(=O)n(-c2nc3ccccc3s2)[nH]1 | 19.6% (active)
COc1ccc(S(=O)(=O)N2CCOC2CNC(=O)C(=O)NCc2ccncc2)cc1OC (configuration not stated) | -2.33%
COc1ccc2nc(/N=C(\N)NC(=O)Nc3ccccc3)nc(C)c2c1 | 7.87%
CCS(=O)(=O)C1=NSC2=NC(=O)/C(=C\c3ccc(OS(=O)(=O)c4ccccc4)cc3)C(=N)N21 | 1.95%
Cc1nc(NC(=O)C2CCCCC2)sc1C | -0.06%
c1ccc(C(c2ccccc2)N2CCN(Cc3nnnn3C3CCCCC3)CC2)cc1 | 1.36%
CCC(=O)OCCNc1nc(-c2ccccc2)nc2ccccc12 | 0.15%
O=[N+]([O-])/C=C/c1ccc2c(ccn2Cc2ccccc2)c1 | 18.3% (active)
O=C(Nn1c(SCc2ccc([N+](=O)[O-])cc2)nc2ccccc2c1=O)c1ccc(F)cc1 | 15.9% (active)
Oc1ccc(C2Nc3cccc4cccc(c34)N2)cc1 | 30.9% (active)
CCC(c1nnnn1Cc1ccco1)N(CCc1ccccc1)Cc1cc2cccc(C)c2[nH]c1=O (configuration not stated) | 7.62%
Cc1cc(N2C(=O)C(O)=C(C(=O)c3ccc(C)o3)C2c2ccc(OCc3ccccc3)cc2)no1 (configuration not stated) | 26.8% (active)
Cc1cc(C(=O)OCC(=O)NCc2ccco2)c(C)n1-c1ccccc1 | -0.54%
Cc1ccc(C)c(NC(=O)CSc2nc3c(oc4ccccc43)c(=O)n2-c2ccccc2)c1 | 10.1%
CCn1cc(C(=O)NC2CCCCCC2)c(=O)c2cc(S(=O)(=O)N3CCCCC3)ccc21 | -1.18%
O=C(COc1ccccc1Cl)N1N=C(c2cccs2)CC1c1ccco1 (configuration not stated) | 7.67%
Cc1ccc(-c2cc(C(=O)NCc3cn(C)nc3C)c3cc(Br)ccc3n2)cc1 | 15.4% (active)
Cc1ccc(NC(=O)COc2ccc(/C=C3/NC(=O)NC3=O)cc2)cc1 | 19.3% (active)
Cc1ccc(NC(=O)/C(=C/c2ccc([N+](=O)[O-])cc2)NC(=O)c2ccccc2)cc1 | 1.49%
COCCCn1c(SCC(=O)Nc2oc(C)c3c(C)n[nH]c(=O)c23)nc2sc3c(c2c1=O)CCC3 | -2.04%
O=C(CN1C(=O)NC(Cc2ccccc2)(Cc2ccccc2)C1=O)NCC1CCCCC1 | -3.39%

SMILES | inhibition
CN(C)CCNC(=O)c1[nH]nc2c1CCc1ccccc1-2 | -1.2%
Cc1ccc(N=C2NC(=O)c3cccc([N+](=O)[O-])c32)cc1 | -1.21%
Cc1cc(C(=O)CCl)c(C)n1CC1COc2ccccc2O1 (configuration not stated) | -1.57%
CCn1c(SCC(=O)N/N=C/C=C/c2ccccc2[N+](=O)[O-])nnc1-c1ccccc1 | -0.35%
O=C(Nc1ccc(F)cc1)N1CCCC(c2nc3c(nnn3Cc3ccccc3Cl)c(=O)[nH]2)C1 (configuration not stated) | 4.93%
O=[N+]([O-])c1ccccc1/C=N/n1c(COc2ccccc2)n[nH]c1=S | 19.8% (active)
O=C(OCC1O[C@@H](OC(=O)c2cc(O)c(O)c(O)c2)[C@@H](OC(=O)c2cc(O)c(O)c(O)c2)[C@@H](OC(=O)c2cc(O)c(O)c(O)c2)[C@@H]1OC(=O)c1cc(O)c(O)c(O)c1)c1cc(O)c(O)c(O)c1 (some centres not stated) | 82.4% (active)
CC(=O)Nc1ccc(S(=O)(=O)N2CCC(NC(=O)c3ccccc3)CC2)cc1 | 0.38%
Cc1cccc(OCC(O)Cn2c(=N)n(CCN3CCOCC3)c3ccccc32)c1 (configuration not stated) | 26% (active)
O=C(CN1C(=O)C2C3C=CC(C3)C2C1=O)NCC1COc2ccccc2O1 (configuration not stated) | 0.06%
CC(c1nnc(SCC(=O)Nc2sccc2C#N)n1-c1ccc(Cl)cc1)N(C)C (configuration not stated) | -0.51%
CCc1cccc(NC(=O)COC(=O)C2CCN(c3ccc(C(F)(F)F)cn3)CC2)c1 | 3.82%
COc1ccccc1N1CCN(S(=O)(=O)c2ccc3c(c2)NC(=O)CS3)CC1 | 5.88%
Cc1cc(C)c(-c2csc(NC(=O)CCCc3nc4ccccc4c(=O)[nH]3)n2)c(C)c1 | 1.77%
O=C(O)c1ccccc1OCc1ccccc1Cl | -3.14%
C=C1c2c(Cl)ccc(O)c2C(O)=C2C(=O)[C@]3(O)C(O)=C(C(N)=O)C(=O)[C@@H](N(C)C)[C@@H]3[C@@H](O)C12 (some centres not stated) | 23.5% (active)
COc1cccc(NC(=O)Cn2c3ccccc3c3nc4n(c(=O)c32)CCS4)c1 | -2.19%
CCN(CCCNC(=O)c1ccc2c(c1)NC(=O)CN2C)c1cccc(C)c1 | -0.43%
OC(CNCCc1ccc(Cl)cc1Cl)COc1ccccc1 (configuration not stated) | 10.6%
Cc1cccc2cc(CN(Cc3ccc4c(c3)OCO4)Cc3nnnn3C3CCCC3)c(=O)[nH]c12 | -2.51%
COC(=O)CC(=O)N1CCN(c2ccc(Cl)c(Cl)c2)CC1 | -1.17%
CCN(CC(=O)Nc1ccc(NC(C)=O)cc1)C(=O)CSC(=S)N1CCCC1 | -1.09%
CN1CCN(CCCNC(=O)c2ccc(/C=C3\Oc4ccccc4N(Cc4ccc(Cl)cc4)C3=O)cc2)CC1 | 25.6% (active)

SMILES | inhibition
O=C(Nc1cccc(-c2nc3ccccc3[nH]2)c1)c1ccc(C(=O)Nc2cccc(-c3nc4ccccc4[nH]3)c2)cc1 | 18.9% (active)
CN(C)c1ccc(/C=N/Nc2cc(N3CCOCC3)nc(N3CCOCC3)n2)cc1 | -2.51%
CON(C)S(=O)(=O)c1ccc2c(c1)NC(=O)C1CCCN21 (configuration not stated) | 5.21%
Cc1c(CC(=O)N2CCN(C(=O)C3COc4ccccc4O3)CC2)c(=O)oc2c(O)c(O)ccc12 (configuration not stated) | 3.96%
C#CCOCCOCCOCCNc1nc(N2CCN(C(=O)[C@H](CCCCN)n3cc([C@@H](N)C(C)CC)nn3)CC2)nc(N2CCN(C(=O)[C@H](Cc3ccc(O)cc3)n3cc([C@@H](N)C(C)CC)nn3)CC2)n1 (some centres not stated) | 5.1%
CC(C)(C)OC(=O)N1CCC(NC(=O)c2[nH]cnc2C(=O)N[C@@H](Cc2ccccc2)C(=O)OCc2ccccc2)CC1 | 5.67%
Cc1c(-c2nn(C)c(=O)c3ccccc23)oc2ccc(F)cc2c1=O | 3.07%
COc1ccc2c(CN3CCN(S(=O)(=O)c4cccs4)CC3)cc(=O)oc2c1 | 4.63%
CCOC(=O)N1CCN(C(c2cccnc2)c2ccc3cccnc3c2O)CC1 (configuration not stated) | 3.71%
CC(=O)Nc1ccc(SC[C@H](Cc2ccccc2)N2CC[C@@H](C)CCC2=O)cc1 | 2.41%
COCCNC(=O)c1ccccc1NS(=O)(=O)c1ccc(C)c([N+](=O)[O-])c1 | -0.54%
Cc1cc(S(=O)(=O)NC2CCCC2)ccc1-n1cnnn1 | 3.65%
CCCn1nnnc1NCc1ccc(CC)cc1 | 0.05%
Cc1ccc(C)c2[nH]c(=O)c(CN(Cc3cccnc3)C(=S)NCc3ccco3)cc12 | 1.73%
Cc1ccc(C2=N/C(=C\c3ccc(OS(=O)(=O)c4ccc(C)cc4)cc3)C(=O)O2)cc1 | 0.93%
Cc1c(Cl)c([N+](=O)[O-])nn1CC(=O)NCC1CCCO1 (configuration not stated) | -3.7%
Cc1ccc(N(C(=O)c2ccc(CN3CCOCC3)o2)C(C(=O)NCCC(C)C)c2cccs2)c(C)c1 (configuration not stated) | -1.98%
CSc1ccc(/C=N/NC(=O)c2cccc(Cl)c2)cc1 | -0.88%
Cc1ccc(Oc2nc(-c3ccccn3)nc3ccccc23)cc1 | 17.4% (active)
Fc1cccc(Cl)c1COc1ccc(-c2nnco2)cc1 | 0.3%
Cc1ccc(OCC(=O)Nc2ccc(-c3nnc(-c4ccco4)o3)cc2)cc1 | 24.5% (active)
COc1ccc(N2C(=O)C(CC(=O)Nc3ccccc3)N(Cc3ccc(OC)c(OC)c3)C2=O)cc1 (configuration not stated) | -2.83%
Cc1cc(Nc2ccccc2)n(CCC#N)n1 | -2.37%

SMILES | inhibition
CNC(=O)C1CCN(S(=O)(=O)c2c(C)noc2/C=C/c2cccc(C)c2)CC1 | 0.59%
Cc1ccc(-c2nn(-c3ccccc3)cc2C(=O)NC2CCC(O)CC2)cc1 (configuration not stated) | -2.02%
CC1CCCCN1S(=O)(=O)CCNC(=O)c1ccccc1 (configuration not stated) | -2.78%
C#CCOCCOCCOCCNc1nc(N2CCN(C(=O)[C@H](C(C)C)n3cc(CCO)nn3)CC2)nc(N2CCN(C(=O)[C@H](C(C)C)n3cc(CCO)nn3)CC2)n1 | -0.91%
CCc1ccc(-c2nn(-c3ccccc3)cc2CSC(=N)N)cc1 | 16.1% (active)
Cc1ccc(C(=O)NNC(=O)c2cc3cc4ccccc4nc3s2)cc1 | 15.8% (active)
CC1CCCCN1S(=O)(=O)c1ccc(S(=O)(=O)N(CC(=O)Nc2ccccc2)Cc2cccs2)cc1 (configuration not stated) | 3.05%
CN(C(=O)COC(=O)c1nc(Cl)ccc1Cl)C1CCS(=O)(=O)C1 (configuration not stated) | -2.63%
Cc1ccc(C)c(Cn2cnc3c(oc4ccccc43)c2=O)c1 | 1.24%
C#CCOCCOCCOCCNc1nc(N2CCN(C(=O)CCCCCCCCCCNC(=O)Cn3cc(CCCCCN)nn3)CC2)nc(N2CCN(C(=O)CCCCCCCCCCNC(=O)[C@H](CO)n3cc(CCCSC)nn3)CC2)n1 | 64.7% (active)
O=C(O)c1cccc(N=NN2CCCCCC2)c1 | 2.62%
CCOc1cc(N2CCOCC2)c(OCC)cc1NC(=O)COc1cccc2cccnc12 | 2.8%
C=CCn1c(=N)n(CC(O)COc2ccc(OC)cc2)c2ccccc21 (configuration not stated) | -0.92%
O=C(CSc1nc2ccccc2c(=O)n1CCCO)NC1CC1 | -4.92%
Cc1ccc(OCCC(=O)OCC(=O)N2c3ccccc3NC(=O)C2(C)C)cc1 | 0.61%
C=CCOc1cccc(C2C(C(=O)c3ccc(C)o3)=C(O)C(=O)N2CCCn2ccnc2)c1 (configuration not stated) | 17.4% (active)
Cc1nc2ccccc2c(=O)n1NC(=O)c1ccc(Cl)c([N+](=O)[O-])c1 | 2.24%
O=C(c1ccc(Cl)c(S(=O)(=O)N2CCCCCC2)c1)N1CCN(c2ccc(O)cc2)CC1 | 5.02%
CCc1ccc(Nc2n[n+](-c3ccccc3)c(-c3cccc(Cl)c3Cl)s2)cc1 | 14.2%
CCN(CCNC(=O)C1=C(C)C(=O)OC12CCC(C)CC2)c1ccccc1 (configuration not stated) | -1.92%
O=S(=O)(c1ccc(F)cc1)N1CCN(C(=S)NCc2ccco2)CC1 | -1.26%
CC1=NN(c2ccccc2)C(=O)C1C(=O)c1ccc([N+](=O)[O-])cc1 (configuration not stated) | -1.75%
COc1cccc(NC(=O)C/C(C)=N/NC(=O)C2CCCCC2)c1 | 4.45%
